Broadly, the inhibition is the relative decrease from the control value, in per cent.

Here are results for 101 molecules from PubChem BioAssay AID1778 (Sanford-Burnham Center for Chemical Genomics, 2009).

“And” between values parts separate entries of the source, which are not always exact repeats. Identical values can stand only once. The campaign covered roughly 290,000 compounds. About 260 (0.09%) were called active. Shown is part of a subset that was picked to be rich in actives. Measured potencies and affinities stand elsewhere. Unmarked numbers belong to inactive results. Rule as the data show it: active = inhibition above about 50%; inactive = the rest.

For this assay, the target named is Kappa-type opioid receptor (Homo sapiens) (UniProt P41145). Briefly: kappa opioid receptor blockers – cell-based, luminescence, uHTS (AID 1778). As to conditions: KOR beta-arrestin recruitment, antagonist mode, active compounds read high; at 10 µM unless noted.
Chain of Kappa-type opioid receptor (Homo sapiens) (P41145 whole entry, looked up): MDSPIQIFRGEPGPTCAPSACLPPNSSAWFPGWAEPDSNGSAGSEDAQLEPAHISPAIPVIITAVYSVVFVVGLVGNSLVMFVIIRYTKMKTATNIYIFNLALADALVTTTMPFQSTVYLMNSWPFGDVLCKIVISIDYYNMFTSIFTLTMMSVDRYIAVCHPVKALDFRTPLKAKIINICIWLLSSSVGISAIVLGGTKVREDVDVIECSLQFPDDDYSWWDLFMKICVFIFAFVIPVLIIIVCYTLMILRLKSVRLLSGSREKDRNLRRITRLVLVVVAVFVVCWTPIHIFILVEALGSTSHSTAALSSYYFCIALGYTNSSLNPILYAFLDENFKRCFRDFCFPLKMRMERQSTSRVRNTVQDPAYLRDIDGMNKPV
As for `CCOc1ccc(N2CC(C(=O)Nc3ccncc3)CC2=O)cc1` (stereo unspecified), the inhibition is 15.6%. With `Cc1ccccc1-c1nc(CS(=O)(=O)CC(=O)N2CCOCC2)c(C)o1`, the inhibition is -6%.

`O=C(NCc1ccco1)C(c1cccs1)N(Cc1ccccc1)C(=O)Cn1nnc2ccccc21` (stereo unspecified): the inhibition is 9.5%. For the molecule `COc1ccc(N2CCN(C(=O)C(=O)c3c(C)n(C)c4ccccc34)CC2)cc1`, the inhibition was -32.2%. The result for `CC(=O)OC[C@H]1O[C@@H](O/N=C/[C@@H](C)[C@H](OCc2ccccc2)C(C)C)[C@H](OC(C)=O)[C@@H](OC(C)=O)[C@@H]1OC(C)=O` reads -20.6%; that for `COCc1nnc(NC(=O)CCCOc2ccccc2OC)s1`, -4.2%.

On to `CCCCOc1ccc(C(=O)NNC(=S)NC(=O)CC)cc1`, for which the inhibition was 26.3%.

For the molecule `CN1CCN(C(=O)c2ccc(COc3ccc(Cl)cc3Cl)cc2)CC1`, the inhibition is -29.5%. Turning to `COc1cc(/C=C2/N=C(C3CCCCC3)OC2=O)cc(OC)c1OC`, the inhibition was -1.6%. Turning to `O=C1CCC([N+](=O)[O-])C(c2ccc(Cl)cc2)N1` (stereo unspecified), the inhibition was -23.8%. In the case of `COC(=O)C1=C(C(=O)OC)[C@@H]2N(C)c3ccc(OC)cc3[C@@]23C[C@@H](C(=O)OC)N(C(=O)c2cccs2)C3=N1`, the inhibition was -29.4% [at 20 µM]. As for `CCOc1ccc(C(=O)/C=C/Nc2ccc(S(=O)(=O)Nc3onc(C)c3C)cc2)cc1`, the inhibition is -11%.

With `CCCC1=C(C(=O)OCC)C(c2c(C)nn(-c3ccccc3)c2Cl)C(C#N)=C(N)O1` (stereo unspecified), the inhibition is -61.5%. As for `Cc1ccc(NC(=S)NCCCN2CCOCC2)cc1C`, the inhibition is 50% (active). Take `O=C(c1ccc(-c2ccccc2)cc1)c1ccc([N+](=O)[O-])cc1`: the inhibition was -69.2%. For `COc1cccc(NC(=O)CSc2nc3ccccc3n2C)c1`, the inhibition was 2.2%. `O=C(O)CNc1nc(-c2ccccc2)c2cc([N+](=O)[O-])ccc2n1`: the inhibition was 4.1%. The result for `Cc1csc(NC(=S)Nc2cccc(Cl)c2)n1` reads 57.9% (active); that for `Cc1ccc(Cc2cnc(N3C(=N)SC(c4ccccc4)C3=O)s2)cc1` (stereo unspecified), 37.3%.

For the molecule `O=S1(=O)NC(=NCCc2ccccn2)c2ccccc21`, the inhibition was 20.9%. In the case of `CCc1nc(N2CCN(C(C)=O)CC2)c2c3c(sc2n1)CC(C(C)(C)C)CC3` (stereo unspecified), the inhibition is -42.9% [at 20 µM].

Regarding `COc1cc(-c2nc3ccccn3c2/N=C/c2cccc(F)c2)ccc1O`, the inhibition is -3.3%.

In the case of `Oc1ccc(N=Nc2ccc3c(c2)OCCO3)c2cccnc12`, the inhibition is 68.5% (active).

For `O=C(Nc1cccc(C(=O)O)c1)/C(=C\c1ccccc1)NC(=O)c1cccc2ccccc12`, the inhibition was -20.3% [at 20 µM].

As to `Fc1ccccc1-c1nc(-c2cnccc2C(F)(F)F)no1`, the inhibition is 11.7%.

With `Cc1ccc(N(C(=O)CNC(=O)c2ccco2)C(C(=O)NCC2CCCO2)c2ccccc2)cc1` (stereo unspecified), the inhibition is -12.5%. As for `COC(=O)c1sccc1S(=O)(=O)Nc1ccc(Cl)cc1`, the inhibition was 23.4%. To `O=C(c1ccccc1)c1ccc(Sc2ccc([N+](=O)[O-])cc2)cc1` belongs 10.8%.

`Cc1ccc(NS(=O)(=O)c2cccc3cccnc23)c(Br)c1`: the inhibition was -14.5%. To `CCN(c1ccccc1)S(=O)(=O)c1ccc(NC(=O)c2nc(S(C)(=O)=O)ncc2Cl)cc1` belongs 38.4%.

`COC(=O)Cc1cc(=O)n(-c2nc3ccccc3[nH]2)[nH]1`: the inhibition is 21.2%. On to `CCn1c(=O)c2sccc2n2c(CCCC(=O)NCCc3ccc(S(N)(=O)=O)cc3)nnc12`, for which the inhibition was -3%. To `O=c1cc(-c2ccccc2)[nH]n1-c1nc2ccccc2[nH]1` belongs 11.5%; to `COc1ccc(C(=O)NC2CC3CCCC(C2)N3Cc2ccccc2)cc1` (stereo unspecified), 26.9%; to `CCOC(=O)N1CCN(c2cc(NCCC(=O)O)c3c4c(onc24)-c2ccccc2C3=O)CC1`, -32.6%. For the molecule `Cc1cccc(C)c1NC(=O)C1CCCN1S(=O)(=O)c1ccccc1` (stereo unspecified), the inhibition is -40.1%. As to `NNC(=S)Nc1cccc(Cl)c1`, the inhibition was 18.7%. As for `CC1=C(C(=O)Nc2ccccc2C)C(c2ccccc2)NC(=O)N1` (stereo unspecified), the inhibition is -32.2%. The result for `COc1ccc(CN(C(=O)/C=C/C(=O)c2ccc(OC)cc2O)C(C(=O)NC2CCCCC2)c2ccncc2)cc1` (stereo unspecified) reads 8.2%; that for `CSc1ccc(NC(=O)N2CC=C(n3c(=O)[nH]c4ccccc43)CC2)cc1`, 90.6% (active). To `Cc1cc(C)nc(Nc2nc3ccccc3o2)n1` belongs 17.6%. With `COc1ccccc1NC(=O)CN1CC(=O)Nc2ccccc21`, the inhibition is 0%.

With `COCCSc1nnc(NC(=O)CSc2ccccc2)s1`, the inhibition was -18.1%. Take `Cc1cc(C)cc(NC(=O)c2ccc3c(c2)CCN3S(C)(=O)=O)c1`: the inhibition is -4.2%.

On to `COc1ccccc1N1CCN(Cc2cc(Br)c(O)c3ncccc23)CC1`, for which the inhibition was 63.3% (active).

With `O=C(Nc1nc(-c2ccccn2)cs1)c1cc(Cl)ccc1[N+](=O)[O-]`, the inhibition is 86.8% (active). For `O=C(c1cc(F)ccc1F)C1CCCN(C(=O)CCCN2CCCCC2=O)C1` (stereo unspecified), the inhibition is 20.7%.

Consider `COc1ccc(NC(=O)c2ccc(CN(c3cc(Cl)ccc3C)S(=O)(=O)c3ccccc3)cc2)cc1OC`, for which the inhibition was -2.5%. To `O=C(NC(=S)N1CCN(c2ccc(C(F)(F)F)cc2[N+](=O)[O-])CC1)c1cccs1` belongs 6.2%; to `O=C(Nc1ccccc1Oc1ccsc1C(=O)O)c1ccccc1`, 11%. With `O=C(CSc1cccc2cccnc12)N/N=C/c1ccc(F)cc1`, the inhibition was 17.3%. To `Cc1nc(SCC(=O)N2CCOCC2)c2c(C)c(C)sc2n1` belongs -32.1%; to `O=C(N/N=C/c1ccc2ncccc2c1)c1cc(-c2cccs2)nc2ccccc12`, 28.4%; to `Cc1ccc(N=Nc2ccc3ccccc3c2O)cc1`, 15.6% [at 20 µM]. As for `Oc1[nH]c2ccccc2c1C=Nc1ccc2c(c1)OCO2`, the inhibition was -33.1%. Consider `CCn1c(O)c(N=NC(=S)NCC2CCCO2)c2ccccc21` (stereo unspecified), for which the inhibition was 60.6% (active). To `O=C(NCCc1nnc2ccc(N3CCCCCC3)nn12)c1ccccc1` belongs -2.6%; to `CC(=O)Nc1ccc(NC(=O)c2nc(S(=O)(=O)Cc3ccccc3)ncc2Cl)cc1`, 23.7%. Turning to `C/C(=N\Nc1ccc(Cl)cc1)c1ccccn1`, the inhibition was 1.2%.

`CCOc1ccc(-c2nc(C#N)c(NCC3CCCO3)o2)cc1` (stereo unspecified): the inhibition was 10.1%. With `O=S(=O)(c1cccc2cccnc12)N1CCCCC1`, the inhibition is 2.6%. The result for `C=CCNCC(=O)Nc1ccccc1SCC(=O)Nc1ccsc1C(=O)OC` reads -29% [at 20 µM]. As to `CCOc1cc(/C=C2\SC(=N)N(c3nccs3)C2=O)ccc1OCCN1CCOCC1`, the inhibition is -3.5%. As for `O=C(Nc1cccc(F)c1)N1CC=C(n2c(=O)[nH]c3ccccc32)CC1`, the inhibition is 46.2%. The result for `C=CCOC(=O)C(=O)/C=C/c1ccc2c(c1)Cc1ccccc1-2` reads -23.3%; that for `Cc1[nH][nH]c(=O)c1C(c1c(C)[nH][nH]c1=O)c1cn(Cc2ccc(F)cc2)c2ccccc12`, 53.6% (active); that for `Cc1cc(NC(=O)c2cc(C3CC3)on2)n(-c2ccccc2)n1`, -9.5%. Regarding `Cc1nnc(Sc2cc(NCCO)c([N+](=O)[O-])c3nonc23)s1`, the inhibition is 17.1%. Regarding `COCCn1c(=N)c(S(=O)(=O)c2ccc(F)cc2)cc2c(=O)n3cccc(C)c3nc21`, the inhibition is -2.3%.

For `Cn1ccnc1SCc1nc2c(cnn2-c2ccccc2)c(=O)[nH]1`, the inhibition was -17.7%. To `CCNc1nc(Oc2ccc(C(=O)OC)cc2)nc(SC)n1` belongs 1.5%; to `Cc1ccc(CNC(=O)C2CCCN(c3nc(C)cc(C)n3)C2)cc1` (stereo unspecified), -35.8% [at 20 µM]. `CN1/C(=C\C=C2/C(=O)Oc3ccccc3C2=O)C(C)(C)c2ccccc21`: the inhibition is -18.4%.

For `COc1cc(/C=C2\SC(=N)N(c3ccc(F)cc3)C2=O)ccc1O`, the inhibition is -30.7%. The result for `CN(CCCNC(=O)C1CCN(S(=O)(=O)N2CCC3(CC2)OCCO3)CC1)Cc1ccccc1` reads -79.2%; that for `Cc1ccc(S(=O)(=O)Nc2cccc3ncccc23)s1`, 107% (active); that for `O=C1CC[C@@H](CN(Cc2ccccn2)Cc2nc(-c3ccc(C(F)(F)F)cc3)no2)N1`, 3.4% [at 20 µM]. To `CCN(CC(=O)Nc1ccccc1C(F)(F)F)C(=O)CCc1nc2ccccc2c(=O)[nH]1` belongs -11.6%; to `CC(C)NS(=O)(=O)c1ccc(CCC(=O)Nc2ccc3c(c2)OCCO3)cc1`, 7.5%.

Turning to `C#CCOCCOCCOCCNc1nc(N2CCN(C(=O)[C@H](C)n3cc(CCCN=C(N)N)nn3)CC2)nc(N2CCN(C(=O)[C@H](CCCCN)n3cc(CCCC)nn3)CC2)n1`, the inhibition is -17.1%. For `COc1ccc(N(C(=O)c2ccco2)S(=O)(=O)c2ccccc2)cc1`, the inhibition was -19.2%.

As for `Oc1ccc2ccccc2c1N=Nc1ccc(F)cc1`, the inhibition was 6.7% and 41.7%. As to `Cc1onc(-c2ccccc2)c1C(=O)N=C(N)c1ccc(C(F)(F)F)cc1`, the inhibition is 19.1%. With `CCOc1ccc2nc(NC(=O)c3cnccn3)sc2c1`, the inhibition was -3.8%.

On to `O=C(NCc1ccco1)C(=O)c1cn(CC(=O)N2CCCC2)c2ccccc12`, for which the inhibition was -7.4%. Consider `CCOC(=O)c1cnn(-c2nc(C)nc3sc4c(c23)CCC4)c1N`, for which the inhibition was -9.9%.

Consider `O=C(CN(C(=O)CCC(=O)Nc1nccs1)c1ccc2c(c1)OCO2)NCc1ccc(F)cc1`, for which the inhibition was -0.7%. Regarding `O=C1COc2ccc(S(=O)(=O)NCc3ccc(Cl)cc3)cc2N1`, the inhibition was -23.4%. `Cc1ccc(COC(=O)c2nn(C)c(=O)c3ccccc23)cc1`: the inhibition was -20%. For `CC(=O)c1ccc(NC(=S)N2CCCC(CO)C2)cc1` (stereo unspecified), the inhibition is 35.3%. As for `COc1ccc(-c2nnc(NC(=O)c3ccc4c(c3)OCCO4)o2)cc1`, the inhibition is 29.6%. The result for `Fc1ccccc1/C=N/Nc1ncnc2ccccc12` reads 10.9%. As to `Cc1cccc(C(=O)OCC(=O)Nc2ccc(N3CCCCC3)cc2)c1O`, the inhibition was -7.8%. The result for `Cc1ccccc1N(C(=O)Cn1nnc(-c2cccs2)n1)C(C(=O)NCCC(C)C)c1ccco1` (stereo unspecified) reads 23.7%. On to `C/C(=N\NC(=O)COc1ccccc1-c1ccccc1)c1cccnc1`, for which the inhibition is -42.8%.

For the molecule `CSc1ccc(NC(=O)NCCCN2CCC(Cc3ccccc3)CC2)cc1`, the inhibition was -20.9%. With `O=C(O)c1ccc(Nc2cc(Cl)c3nonc3c2[N+](=O)[O-])cc1`, the inhibition is 27.4%. With `Cc1ccc(S(=O)(=O)Nc2ccnc3ccccc23)cc1`, the inhibition was 6.9%.

Take `Cc1ccc2nc(-c3ccccn3)[nH]c2c1`: the inhibition is -33.9% [at 20 µM].

As to `O=C(O)c1ccc(-c2ccccc2)[nH]c1=O`, the inhibition is 5.6%. Consider `COc1ccc(CS(=O)(=O)/C(Cl)=C(/Cl)C(=O)Nc2ccc(OC)nc2)cc1`, for which the inhibition is 40.1%.
